Data reported in the supplement of paper PMC6897291.

Test system: U-2932
Assay: growth inhibition by drug alone (1 - RLU/untreated control) (fraction); higher = stronger inhibition
Details: 177Lu-lilotomab satetraxetan 0 ug/ml
Description: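 U-2932 ABC-DLBCL cells were pretreated or not for 18 h with 1 ug/ml 177Lu-lilotomab satetraxetan (600 MBq/mg), washed and seeded (3000 cells/well) on 384-well plates pre-printed with the Selleck Cambridge Cancer Compound library. Viability was read by RealTime-Glo luminescence on days 3-6 after seeding. Effect = 1 - RLU/mean RLU of the 48 untreated no-drug control wells per plate; Bliss score = (M-E)/(1-Fa), with E the expected Bliss-additive effect.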

| SMILES | growth inhibition by drug alone (10 nM, time (day): 3) | growth inhibition by drug alone (10 nM, time (day): 4) | growth inhibition by drug alone (10 nM, time (day): 5) | growth inhibition by drug alone (10 nM, time (day): 6) | growth inhibition by drug alone (1000 nM, time (day): 3) | growth inhibition by drug alone (1000 nM, time (day): 4) | growth inhibition by drug alone (1000 nM, time (day): 5) | growth inhibition by drug alone (1000 nM, time (day): 6) |
| --- | --- | --- | --- | --- | --- | --- | --- | --- |
| Nc1nc(F)nc2c1ncn2[C@@H]1O[C@H](CO)[C@@H](O)[C@@H]1O [Fludarabine (Fludara)] | 0.0811 | 0.031 | -0.102 | -0.129 | 0.0221 | 0.000892 | -0.0649 | -0.0258 |
| CO[C@H]1C[C@@H]2CC[C@@H](C)[C@@](O)(O2)C(=O)C(=O)N2CCCC[C@H]2C(=O)O[C@H]([C@H](C)C[C@@H]2CC[C@@H](OC(=O)C(C)(CO)CO)[C@H](OC)C2)CC(=O)[C@H](C)/C=C(\C)[C@@H](O)[C@@H](OC)C(=O)[C@H](C)C[C@H](C)/C=C/C=C/C=C/1C [Temsirolimus (Torisel)] | 0.777 | 0.721 | 0.634 | 0.594 | 0.733 | 0.73 | 0.677 | 0.63 |
| O=C1c2ccccc2-c2nc3nonc3nc21 | 0.122 | 0.0829 | -0.0474 | -0.0365 | 0.144 | 0.236 | 0.193 | 0.28 |
| O=C(NOC[C@H](O)CO)c1ccc(F)c(F)c1Nc1ccc(I)cc1F | 0.189 | 0.198 | 0.0482 | 0.0357 | 0.152 | 0.19 | 0.102 | 0.0951 |
| O=C(/C=C/c1cccc(S(=O)(=O)Nc2ccccc2)c1)NO [Belinostat (PXD101)] | 0.222 | 0.196 | 0.137 | 0.152 | 0.961 | 0.964 | 0.974 | 0.979 |
